From PubChem BioAssay AID651711 (Broad Institute, 2012)
“And” between values parts separate entries of the source, which are not always exact repeats. Equal entries are not always repeated. Out of some 350,000 compounds screened, about 180 (0.051%) were called active.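 How the source made its calls: active means mean replicate inhibition above about 25%, with every replicate also reaching it (limit read from the data, passing the limit was not always enough); inconclusive means only one of those two criteria met; inactive means neither criterion met.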 Many of the other results were omitted from the sample, so actives are more common in it than they were. A structure can be active in one record and inactive in another.

molecular target: Protein disulfide-isomerase A6 (Homo sapiens) (UniProt Q15084); assay: ERp5 (PDIA6) reductase activity blockers – biochemical, turbidity, absorbance 650 nm, single point, primary screen (AID 651711); conditions: ERp5 insulin aggregation, 90 min, at 9.99 µM, stronger effect = higher value
Sequence (Q15084 whole entry, looked up): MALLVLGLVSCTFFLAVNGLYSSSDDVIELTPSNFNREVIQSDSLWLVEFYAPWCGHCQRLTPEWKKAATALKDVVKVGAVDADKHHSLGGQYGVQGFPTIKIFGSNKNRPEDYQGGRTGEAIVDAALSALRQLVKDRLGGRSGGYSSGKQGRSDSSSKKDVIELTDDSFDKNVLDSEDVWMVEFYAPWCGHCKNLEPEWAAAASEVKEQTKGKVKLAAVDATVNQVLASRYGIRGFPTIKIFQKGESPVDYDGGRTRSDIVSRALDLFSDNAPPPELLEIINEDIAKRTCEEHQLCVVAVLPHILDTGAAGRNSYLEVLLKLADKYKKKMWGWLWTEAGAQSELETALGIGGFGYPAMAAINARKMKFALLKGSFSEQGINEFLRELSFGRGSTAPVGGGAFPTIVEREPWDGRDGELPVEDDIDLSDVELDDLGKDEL

| Structure (SMILES) | inhibition |
| --- | --- |
| C[C@@H]1CN([C@@H](C)CO)C(=O)c2cccc(NS(=O)(=O)c3ccc(F)cc3)c2O[C@@H]1CN(C)Cc1ccc(C(=O)O)cc1 | 0.602% (inactive) |
| CC(=O)c1c(C)[nH]c(C(=O)COC(=O)c2cccs2)c1C | 14.1% (inactive) |
| O=C(C[C@H]1C=C[C@@H](NC(=O)c2ccc(F)cc2)[C@@H](CO)O1)NCCc1ccncc1 | -1.66% (inactive) |
| O=C(NCC[C@@H]1CC[C@@H](NS(=O)(=O)c2cccc(F)c2)[C@H](CO)O1)C1CC1 | -3.52% (inactive) |
| C[C@@H]1CN([C@H](C)CO)S(=O)(=O)c2ccc(-c3ccncc3)cc2O[C@H]1CN(C)S(=O)(=O)c1ccccc1F | -3.02% (inactive) |
| C[C@@H](NC(=O)C[C@@H]1C=C[C@@H](NC(=O)CN2CCOCC2)[C@H](CO)O1)c1ccccc1 | 10.6% (inactive) |
| CO[C@@H]1CN(C)C(=O)c2cc(NS(=O)(=O)c3cccc(F)c3)ccc2OC[C@@H](C)NC[C@@H]1C | 3.66% (inactive) |
| COc1ccc2c3c(n(C)c2c1)[C@H](CO)N(Cc1ccc(F)cc1)CC31CCN(C)CC1 | -1.69% (inactive) |
| O=C(N[C@@H]1CC[C@@H](CCn2cc(-c3ccccn3)nn2)O[C@@H]1CO)c1ccccc1 | -2.15% (inactive) |
| CO[C@H]1CN(C)C(=O)c2cc(NC(=O)C3CCC3)ccc2OC[C@H](C)N(CC2CCCCC2)C[C@@H]1C | -3.58% (inactive) |
| C[C@@H]1CN([C@H](C)CO)C(=O)c2cc(C#CCC3CCCC3)cnc2O[C@H]1CN(C)C(=O)c1cnccn1 | -0.111% (inactive) |
| CCC(=O)N(C)C[C@@H]1Oc2cc(-c3ccc(OC)cc3)ccc2S(=O)(=O)N([C@@H](C)CO)C[C@H]1C | 0.0355% (inactive) |
| C[C@H](CO)N1C[C@H](C)[C@H](CN(C)C(=O)CCC(F)(F)F)OCCCC[C@H](C)Oc2ccc(NS(=O)(=O)c3ccc(F)cc3)cc2C1=O | 6.41% (inactive) |
| N#C[C@@H]1[C@H](c2ccccc2-c2ccccc2F)[C@@H](CO)N1C(=O)c1ccccn1 | -2.07% (inactive) |
| C[C@H]1CN([C@@H](C)CO)C(=O)c2cccc(NC(=O)c3cnccn3)c2O[C@H]1CN(C)C(=O)Nc1ccccc1 | 2.81% (inactive) |
| C[C@H]1CN([C@@H](C)CO)C(=O)Cc2cc(NC(=O)Nc3ccc(C(F)(F)F)cc3)ccc2O[C@@H]1CN(C)S(=O)(=O)c1ccc(Cl)cc1 | 0.316% (inactive) |
| COc1cccc(-c2cnc3c(c2)C(=O)N([C@@H](C)CO)C[C@H](C)[C@H](CN(C)C(C)=O)O3)c1 | 1.61% (inactive) |
| Cc1noc(C)c1S(=O)(=O)N(C)C[C@H]1Oc2ccc(NC(=O)Nc3cccc4ccccc34)cc2CC(=O)N([C@@H](C)CO)C[C@H]1C | -5.17% (inactive) |
| Cn1cnc(S(=O)(=O)N2C[C@@H](O)COC[C@H]3O[C@@H](CC(=O)NCc4ccc(F)cc4)CC[C@@H]32)c1 | -0.766% (inactive) |
| Cc1ccccc1S(=O)(=O)N[C@@H]1CC[C@H](CCn2cc(-c3ccc(F)cc3)nn2)O[C@@H]1CO | 0.302% (inactive) |
| CC(=O)N1[C@H](CO)[C@H](c2ccccc2)[C@H]1CN(C(=O)c1ccccc1F)C(C)C | -2.13% (inactive) |

| Structure (SMILES) | inhibition |
| --- | --- |
| CCCN1C[C@H](C)[C@@H](OC)CN(C)C(=O)c2ccc(NC(=O)C3CCOCC3)cc2OC[C@@H]1C | 0.943% (inactive) |
| COC(=O)[C@]12C[C@H](CC(=O)NCc3ccccc3)C(=O)N(CCC3=CCCCC3)C1=C[C@H](C(C)(C)C)O[C@@H]2C | 15.6% (inactive) |
| C[C@H](CO)N1C[C@H](C)[C@H](CN(C)Cc2ccc(Oc3ccccc3)cc2)Oc2c(NC(=O)CCCCCC(=O)Nc3ccccc3N)cccc2C1=O | 1.76% (inactive) |
| C[C@@H]1CN([C@@H](C)CO)C(=O)c2cc(NS(=O)(=O)c3ccccc3)ccc2O[C@@H]1CN(C)Cc1ccc(C(=O)O)cc1 | -2.81% (inactive) |
| CCC(=O)Nc1ccc2c(c1)OC[C@@H](C)N(Cc1cncnc1)C[C@H](C)[C@@H](OC)CN(C)C2=O | 1.32% (inactive) |
| CC(C)NC(=O)N[C@H]1CC[C@H](CC(=O)N2CCCCC2)O[C@@H]1CO | 3.34% (inactive) |
| CN(C)C(=O)C[C@@H]1C=C[C@H](NC(=O)Nc2cccc(F)c2)[C@H](CO)O1 | 0.18% (inactive) |
| Cc1cccc(S(=O)(=O)N(C)C[C@H]2OCc3cnnn3CCCC(=O)N([C@@H](C)CO)C[C@H]2C)c1 | -7.22% (inactive) and 27.4% (active) |
| CCNC(=O)C[C@@H]1CC[C@@H]2[C@@H](COc3ccc(NC(C)=O)cc3C(=O)N2C)O1 | -7.17% (inactive) |
| C/C=C/c1ccc([C@H]2[C@@H](CO)N(C(=O)NCCC)[C@H]2CN(C)C(C)=O)cc1 | 5.18% (inactive) |
| CCNC(=O)[C@H]1[C@H](CO)[C@H]2Cn3c(ccc(/C=C/c4ccccc4)c3=O)[C@@H]1N2C(=O)C1CCC1 | -5.59% (inactive) |
| O=C(CCN1CCCCC1)NCC[C@H]1CC[C@@H](NC(=O)C2CCOCC2)[C@H](CO)O1 | -1.07% (inactive) |
| Cc1ccc(S(=O)(=O)NCC[C@@H]2CC[C@H](NC(=O)CC3CC3)[C@H](CO)O2)cc1 | -0.231% (inactive) |
| C[C@H](CO)N1C[C@H](C)[C@H](CN(C)C)Oc2cc(C#Cc3ccccc3F)ccc2S1(=O)=O | 11.3% (inactive) |
| Cc1noc(C)c1S(=O)(=O)N(C)C[C@H]1Oc2ccc(NS(=O)(=O)c3cccs3)cc2C(=O)N([C@H](C)CO)C[C@H]1C | -0.984% (inactive) |
| CC(C)NC(=O)N1[C@H](C#N)[C@H](c2ccc(C#CC3CCCCC3)cc2)[C@H]1CO | -0.752% (inactive) |
| COc1ccc(S(=O)(=O)Nc2ccc3c(c2)C(=O)N([C@@H](C)CO)C[C@H](C)[C@H](CN(C)Cc2ccc(C(=O)O)cc2)O3)cc1 | 4.86% (inactive) |
| CCCNC(=O)C[C@H]1C[C@H]2c3cc(NC(=O)COC)ccc3O[C@H]2[C@H](CO)O1 | 2.76% (inactive) |
| O=C(C[C@@H]1CC[C@@H]2[C@H](COC[C@H](O)CN2C(=O)Cc2ccccc2)O1)NC1CCC1 | 9.77% (inactive) |
| C[C@@H]1CN([C@H](C)CO)C(=O)c2cc(NC(=O)c3ccncc3)ccc2O[C@@H](C)CCCCO[C@@H]1CN(C)CC1CC1 | 3.17% (inactive) |
| COc1ccc2c3c(n(C)c2c1)[C@@H](CO)N(C(=O)CN1CCOCC1)CC31CN(C(=O)CC2CC2)C1 | -0.576% (inactive) |

| Structure (SMILES) | inhibition |
| --- | --- |
| CCC(=O)N(C)C[C@@H]1Oc2cc(C#CC(C)(C)O)ccc2S(=O)(=O)N([C@@H](C)CO)C[C@@H]1C | -4% (inactive) |
| CC=Cc1ccc2n(c1=O)C[C@H]1[C@H](CO)[C@@H](C(=O)NCC3CC3)N(Cc3nccs3)[C@@H]21 (mixture of isomers) | -2.63% (inactive) |
| C[C@@H]1CN([C@@H](C)CO)C(=O)CCCn2cc(nn2)CO[C@@H]1CN(C)Cc1ccccc1C(=O)O | 1.73% (inactive) |
| CCOC(=O)c1c(C)[nH]c(C(=O)OCC(=O)c2ccc(OC)cc2OC)c1C | -4.48% (inactive) |
| C[C@@H]1CN([C@@H](C)CO)C(=O)Cc2cc(NC(=O)Nc3cccc4ccccc34)ccc2O[C@H]1CN(C)S(=O)(=O)c1ccc(Cl)cc1 | -3.03% (inactive) |
| C[C@@H]1CCCCO[C@@H](CN(C)Cc2ccccc2)[C@H](C)CN([C@H](C)CO)C(=O)c2cc(NC(=O)Nc3cccc4ccccc34)ccc2O1 | 0.587% (inactive) |
| Cc1cccc(S(=O)(=O)N(C)C[C@@H]2OCc3cnnn3CCCC(=O)N([C@H](C)CO)C[C@@H]2C)c1 | -3.09% (inactive) and 0.225% (inactive) and -3.77% (inactive) |
| O=C(C[C@@H]1C[C@H]2c3cc(NC(=O)NC4CCCC4)ccc3O[C@H]2[C@@H](CO)O1)NC1CCCCC1 | 5.32% (inactive) |
| C[C@H]1CN([C@@H](C)CO)C(=O)Cc2cc(NS(=O)(=O)c3cccs3)ccc2O[C@@H]1CN(C)Cc1ccc(Oc2ccccc2)cc1 | 0.293% (inactive) |
| COC(=O)CNC(=O)c1ccccc1[N+](=O)[O-] | -6.79% (inactive) |
| O=C(N[C@@H]1CC[C@H](CCn2cc(-c3ccccc3)nn2)O[C@H]1CO)c1cnccn1 | 19.2% (inactive) |
| CNC[C@H]1Oc2ccc(NS(=O)(=O)c3cn(C)cn3)cc2C(=O)N([C@@H](C)CO)C[C@@H]1C | -3.85% (inactive) |
| C[C@@H]1CN([C@H](C)CO)C(=O)Cc2cc(NC(=O)Nc3cccc4ccccc34)ccc2O[C@H]1CN(C)C(=O)Nc1ccc2c(c1)OCO2 | -12.4% (inactive) |
| C[C@@H]1CN([C@H](C)CO)C(=O)Cc2cc(NC(=O)CCN3CCOCC3)ccc2O[C@H]1CN(C)CC1CC1 | -3.37% (inactive) |
| C/C=C/c1ccc([C@@H]2[C@H](CO)N(C(=O)c3cnccn3)C23CN(C(C)=O)C3)cc1 | -4.61% (inactive) |
| Cc1ccc(S(=O)(=O)Nc2ccc3c(c2)C(=O)N([C@H](C)CO)C[C@H](C)[C@@H](CN(C)S(=O)(=O)c2cccs2)O3)cc1 | 3.96% (inactive) |
| O=S(=O)(c1ccccc1)N1CC[C@@H]2[C@@H](CO)Nc3ccc(C#Cc4cccc(F)c4)cc3[C@@H]21 | -0.006% (inactive) |
| COc1ccc(S(=O)(=O)Nc2ccc3c(c2)CC(=O)N([C@H](C)CO)C[C@H](C)[C@H](CN(C)C(=O)Nc2ccccc2)O3)cc1 | 64.1% (active) |
| O=S(=O)(c1ccccc1)N1CCCCN2[C@@H](CO)[C@H](c3ccc(C#Cc4cccnc4)cc3)[C@@H]2C1 | -0.401% (inactive) |
